# Results as given in PubChem BioAssay AID1259421 (Broad Institute, 2018).
# “And” between values parts separate entries of the source, which are not always exact repeats. Equal entries are not always repeated. Screen size: about 6,400 compounds; about 610 (9.5%) were called active. Rule as the data show it: active = activity change below about -70%; inconclusive = no clear call, values can overlap the other calls; inactive = above that. For the sample, actives were picked, then their nearest neighbours and some compounds at random.
# Test: T. gondii ME49Luc in HeLa cells, luciferase assay, 72 h, no IFN-y (AID 1259421)
# Conditions: active compounds read low, concentration not given here
row,SMILES,"activity change, negative = inhibition"
1,CCCCC(=O)O[C@]1(C(=O)CO)[C@@H](C)CC2C3CCC4=CC(=O)C=C[C@]4(C)[C@@]3(F)C(O)C[C@@]21C (stereo partly specified),1.05% (inactive)
2,CC(=O)OCC(=O)[C@@]1(O)CCC2C3CCC4=CC(=O)CC[C@]4(C)C3[C@@H](O)C[C@@]21C (stereo partly specified),-6.4% (inactive) and -14.3% (inactive)
3,CNC(=O)CN1CCC(Oc2cc3c(Nc4cccc(Cl)c4F)ncnc3cc2OC)CC1,-53.4% (inactive)
4,Cc1cn([C@H]2C[C@H](N=[N+]=[N-])[C@@H](CO)O2)c(=O)[nH]c1=O,-81.6% (active)
5,CC(C)(C)CC(=O)OCC(=O)[C@@]1(O)CCC2C3CCC4=CC(=O)C=C[C@]4(C)C3[C@@H](O)C[C@@]21C (stereo partly specified),-8.37% (inactive)
6,CNC(=O)C1OC(n2cnc3c(NCc4cccc(I)c4)nc(Cl)nc32)C(O)C1O (stereo unspecified),-2.06% (inactive)
7,Nc1ccc(-c2ccc3ncc4ccc(=O)n(-c5cccc(C(F)(F)F)c5)c4c3c2)cn1,-76.7% (active)
8,COc1ccc(-c2ccc3ncc4c(c3c2)n(-c2ccc(N3CCNCC3)c(C(F)(F)F)c2)c(=O)n4C)cn1,-88.5% (active)
9,CS(=O)(=O)c1ccc(Cn2c3c(c4cc(F)cc(F)c42)CCCC3CC(=O)O)cc1 (stereo unspecified),1.13% (inactive) and 1.18% (inactive)
10,CN1[C@@H]2CC(OC(=O)[C@H](CO)c3ccccc3)C[C@H]1[C@H]1O[C@H]12 (stereo partly specified),23.8% (inactive)
11,CC(C)[C@H](CO)Nc1nc(Nc2cccc(Cl)c2)c2ncn(C(C)C)c2n1,-86% (active) and -72.5% (active)
12,CC(=O)NC[C@H]1CN(c2ccc(N3CCN(C(=O)CO)CC3)c(F)c2)C(=O)O1,6.07% (inactive)
13,CCCCNC(=O)c1ccc(Cl)cc1O,-69.9% (inactive)
14,C=C1CC[C@H](O)C/C1=C/C=C1\CCC[C@]2(C)[C@@H]([C@H](C)CC[C@@H](O)C(C)(C)O)CC[C@@H]12,1.97% (inactive)
15,O=C(Nc1ccncc1)Nc1ccc(-c2nc(N3CCOCC3)nc(N3C4CCC3COC4)n2)cc1,-80% (active)
16,O=c1[nH]c2ccccc2c(=O)n1CCCN1CCN(c2ccccc2)CC1,11.8% (inactive)
17,CC[C@]1(O)CC2CN(CCc3c([nH]c4ccccc34)[C@@](C(=O)OC)(c3cc4c(cc3OC)N(C=O)[C@H]3[C@@](O)(C(=O)OC)[C@H](OC(C)=O)[C@]5(CC)C=CCN6CC[C@]43[C@@H]65)C2)C1 (stereo partly specified),-76.5% (active)
18,Cc1ccc2c(Br)cc(Br)c(OC(=O)c3ccccc3)c2n1,-89.9% (active)
19,O=C1NC(=O)C(c2cnc3ccccn23)=C1c1cn2c3c(cc(F)cc13)CN(C(=O)N1CCCCC1)CC2,-84.1% (active)
20,NC(N)=NCCC[C@@H](N)C(=O)O,13.4% (inactive)
21,COc1cc(-c2coc3cc(OCc4ccccc4)c(OC)c(O)c3c2=O)cc(OCc2ccccc2)c1OC,-39.8% (inactive)
22,O=C1c2ccccc2C(=O)C1c1ccccc1,-3.55% (inactive)
23,CC(C)c1cc(/C=C(\C#N)C(=O)NCCCc2ccccc2)cc(C(C)C)c1O,-46.1% (inactive)
24,CC(=O)OCC(=O)[C@@]1(O)CCC2C3CCC4=CC(=O)C=C[C@]4(C)[C@@]3(F)[C@@H](O)C[C@@]21C (stereo partly specified),-18.2% (inactive)
25,CCCCCCn1c(=O)c2c(ncn2C)n(C)c1=O,11.4% (inactive)
26,Clc1ccc2c(N3CCN(CCCN4CCN(c5ccnc6cc(Cl)ccc56)CC4)CC3)ccnc2c1,1.21% (inactive)

row,SMILES,"activity change, negative = inhibition"
1,COCC1=C(C(=O)OC(C)OC(=O)OC(C)C)N2C(=O)[C@@H](NC(=O)/C(=N/OC)c3csc(N)n3)[C@H]2SC1 (stereo partly specified),-2.51% (inactive)
2,CCc1ccc(OCc2ccccc2C(=O)Nc2ccc3nc(C)cc(N)c3c2)cc1,-82.4% (active)
3,CCn1cc(-c2ccnc3[nH]c(-c4cccc(CN(C)C)c4)cc23)c(-c2ccc(NC(=O)N(C)C)cc2)n1,-82.3% (active)
4,CC(=O)O[C@]1(C(C)=O)CC[C@H]2[C@@H]3C=CC4=CC(=O)CC[C@]4(C)[C@H]3CC[C@@]21C,8.87% (inactive)
5,CC(C)(C)c1cc(C(C)(C)C)c(NC(=O)c2c[nH]c3ccccc3c2=O)cc1O,-81.7% (active)
6,CCC[C@@H]1C[C@@H](C(=O)NC(C(C)Cl)[C@H]2O[C@H](SC)[C@H](O)[C@@H](O)[C@H]2O)N(C)C1 (stereo partly specified),-1.81% (inactive) and 9.35% (inactive)
7,O=C(/C=C/c1ccccc1)NC(NC(=S)Nc1ccc(Cl)cc1)C(Cl)(Cl)Cl (stereo unspecified),-82.6% (active)
8,CC12CCC3c4ccc(O)cc4CCC3C1C[C@H](O)[C@@H]2O (stereo partly specified),-75.1% (active)
9,C/C(=N\NC(=O)[C@@H]1C(=O)NC[C@H]1c1ccccc1)c1cccc(Br)c1,1.33% (inactive)
10,C[C@]12CCc3occc3C1CC[C@@]13C[C@@H](CCC12)[C@@](O)(CO)C3 (stereo partly specified),-13.6% (inactive)
11,O=C(NC1CCCCC1)NC1CCCCC1,10.9% (inactive)
12,CCOc1nc2cccc(C(=O)O)c2n1Cc1ccc(-c2ccccc2-c2nn[nH]n2)cc1,-59.6% (inactive)
13,Nc1ncnc2c1ncn2C1O[C@H](COP(=O)(O)O)[C@@H](O)[C@H]1O (stereo partly specified),13.1% (inactive)
14,CN(C)Cc1cccc(N=C(c2ccccc2)c2c(O)[nH]c3cc(C(N)=O)ccc23)c1,9.28% (inactive) and -68.3% (inactive)
15,CCC[C@H](NC(=O)/C(C#N)=C/c1cccc(Br)n1)c1ccccc1,-77% (active)
16,CC(=O)c1cc([N+](=O)[O-])c(Sc2cccc(Cl)c2Cl)s1,14.1% (inactive)
17,COC(=O)[C@H](Cc1ccc([N+](=O)[O-])cc1)NC(=O)c1cccc2ccccc12,3.56% (inactive)
18,CC[C@H](C)[C@H](NC(=O)[C@H](Cc1ccc(O)cc1)NC(=O)[C@@H](NC(=O)[C@H](CCCN=C(N)N)NC(=O)[C@@H](N)CC(=O)O)C(C)C)C(=O)N[C@@H](Cc1cnc[nH]1)C(=O)N1CCC[C@H]1C(=O)O,8.39% (inactive)
19,CC[C@H](NC(C)C)[C@H](O)c1ccc(O)c2[nH]c(=O)ccc12,3.71% (inactive)
20,CCNC(=O)CCC/C=C\C[C@@H]1[C@@H](/C=C/C(O)CCc2ccccc2)[C@H](O)C[C@@H]1O (stereo partly specified),8.47% (inactive)
21,N#CC(C#N)=C(N)/C(C#N)=C/c1cc(O)c(O)c(O)c1,5.32% (inactive)
22,CN(C)CCOc1ccc(-c2nc(-c3ccc4c(c3)CC/C4=N\O)c(-c3ccncc3)[nH]2)cc1,-76.7% (active)
23,Nc1nnc(Sc2ncc([N+](=O)[O-])s2)s1,9.53% (inactive)
24,COC(=O)c1ccc2c(C(=Nc3ccc(N(C)C(=O)CN4CCN(C)CC4)cc3)c3ccccc3)c(O)[nH]c2c1,-75.7% (active)
25,CC(=O)Nc1ccc(C(=O)O)cc1,5.72% (inactive)
